An excerpt weighted towards active compounds, which were near 12% of everything screened.
L3MBTL1 inh = inhibitors of human L3MBTL1; Q9Y468; AlphaScreen L3MBTL1–H3K9me1 peptide binding; Potency, µM (series often up to 57.1 µM), inactives show at the top dose activity, negative = inhibition, usual class: inhibitors; 230,000 tested, 0.66% active; AID 485360; also: % is scaled to controls: 0 for no effect and ±100 for the full control effect; nearly all actives have a fitted effect of over 60% in size
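Displacement of a biotinylated histone H3(1-15) peptide monomethylated at Lys9 (75 nM) from L3MBTL1 (50 nM) was measured by AlphaScreen after a 30 min room-temperature compound incubation; cefsulodin titration served as intraplate control.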
G9a inh = G9a (human) methyltransferase inhibition. Q96KQ7. G9a H3K9 monomethylation, AlphaScreen, 2 h. Potency, µM (titrated, usually from 102 µM), without a hit: at the top dose activity, negative = inhibition, actives largely listed as inhibitors. 350,000 tested, 8.8% active. AID 504332; also: % is scaled to controls: 0 for no effect and ±100 for the full control effect; nearly all actives have a fitted effect of over 75% in size
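AlphaScreen detection with an anti-monomethyl H3K9 antibody quantified product after a 2 h room-temperature reaction containing 500 nM biotinylated H3K9 peptide, 20 µM SAM and 20 nM enzyme, which had been preincubated 15 min with compound.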
JMJD2A Tudor inh = blocks the human JMJD2A Tudor domain. AlphaScreen JMJD2A-Tudor / H3K4me3 peptide binding. 390,000 tested, 4.4% active. Potency, µM (series often up to 114 µM), for inactives: top-dose activity change, negative = inhibition, hits mostly inhibitors. O75164; also: % is scaled to controls: 0 for no effect and ±100 for the full control effect; nearly all actives have a fitted effect of over 50% in size
Sfp PPTase inh = Sfp phosphopantetheinyl transferase inhibition. Q9F4F7. Biochemical Sfp PPTase activity, qHTS. Potency, µM, for the others: largest response in the series, negative = inhibition, actives largely listed as inhibitors. 310,000 tested, 3.5% active. AID 1490;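 also: the enzyme is Sfp with the accession as filed and its product quenches rhodamine fluorescence; 0% = enzyme reaction without inhibitor and -100% = no enzyme wells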
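Reaction rates are the 30-min fluorescence difference (ex 525, em 598 nm) in wells containing 15 nM Sfp, 5 uM rhodamine-CoA and 12.5 uM BHQ-2-YbbR at pH 7.6 with 10 mM MgCl2.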
BAZ2B inh = BAZ2B (human) inhibition; Potency, µM (series often up to 114 µM), for the others: at the top dose activity change, negative = inhibition, most hits filed as inhibitors; AID 504333; AlphaScreen BAZ2B-H3K14Ac peptide displacement; Q9UIF8; 360,000 tested, 4.4% active; also: % is scaled to controls: 0 for no effect and ±100 for the full control effect; nearly all actives have a fitted effect of over 60% in size
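In this displacement format the biotinylated H3(5-23) peptide acetylated at Lys14 serves as ligand at 50 nM, with BAZ2B at 50 nM in PBS pH 7.4 containing 0.01% Tween-20. Donor and acceptor beads are 10 ug/mL final.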
HP1b binding inh = HP1-beta chromodomain-methylated histone interaction inhibition; Potency, µM (titrated, usually from 114 µM), for inactives: at the highest dose activity change, negative = inhibition, most hits filed as inhibitors; AlphaScreen HP1-beta / biotin-H3K9me3 peptide binding; 390,000 tested, 0.56% active; P83916; also: nearly all actives have a fitted effect of over 70% in size
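Compound inhibition of the preformed complex between 50 nM HP1-beta and 50 nM biotinylated H3K9me3 peptide was read by AlphaScreen. Buffer was PBS pH 7.4 with 0.01% Tween-20. Incubations ran 30 min at room temperature, with 10 ug/mL donor/acceptor beads.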
Numbers without * were called inactive; ? = inconclusive; / = not tested or not shown; [ ] = another dose, or the depositor's remark. Calls follow the shape of the dose curve; as a rule, active = well fitted curve in the direction sought with a large enough effect; inconclusive = small, poorly fitted or top-dose-only effect, or another doubt; inactive = no such curve, though single readings can be large; an effect the other way counts as inactive or inconclusive. Potency is read from the fitted curve at half-maximal effect.

SMILES	L3MBTL1 inh	G9a inh	JMJD2A Tudor inh	Sfp PPTase inh	BAZ2B inh	HP1b binding inh
Cc1ccc(OC2=NS(=O)(=O)c3ccccc32)cc1	/	?	?	13%	?	39%
COc1ccccc1/C=C1\SC(=S)N(CCC(=O)NCCCn2ccnc2)C1=O	/	?	-1%	2%	50µM*	32%
O=C(Oc1ccc2c(c1)OCO2)c1cc2c(s1)CCC2	-91%	-31%[59 µM]	32µM*	-5%	-126%	?
O=c1c2c3c(sc2n(Cc2cc(=O)n4ccccc4n2)c(=O)n1-c1ccccc1)CCC3	/	-5%[59 µM]	-12%	/	-1%	42%
COc1cc2c(cc1OC)CN(C(=S)Nc1cccc(Cl)c1C)CC2	-5%	-6%	-13%	11%	-5%	15%
C/C(=N/NS(=O)(=O)c1ccc(F)cc1)c1ccncc1	/	22µM*	-22%	-13%	-14%	32%
O=C(NC(=S)NC1CCCc2ccccc21)c1ccc(F)cc1 (stereo not drawn)	/	-22%	79µM*	-5%	?	-12%
Cc1onc(-c2cccc(Cl)c2Cl)c1C(=O)O/N=C(\N)c1ccc([N+](=O)[O-])o1	-13%	35µM*	?	-4%	?	-10%
Cc1ccc(NC(=O)NCCc2c(C)nn(C)c2C)c(Cl)c1	/	12%[59 µM]	-7%	/	-4%	12%
Cc1ccc(Cn2c(=O)n(CCc3ccccc3)c(=O)c3c(C)c(C)sc32)cc1	/	-6%[59 µM]	2%	/	-13%	19%
CC(C)(C)Sc1ccc(N)nc1	0%	50µM*	-16%	-19%	?	14%
O=C1C2CCCCC2C(=O)N1c1ccc(NC2CCN(Cc3ccccc3)CC2)c([N+](=O)[O-])c1 (stereo not drawn)	-1%	?	45µM*	-9%	40µM*	?
O=C(CSc1nc(-c2ccccc2)no1)N1CCCCC1	/	18%[59 µM]	14%	/	18%	42%
COc1ccc(N=Cc2c(O)n(-c3ccc(OC)cc3)c(=O)c3ccccc23)cc1	/	-26%	-15%	-26%	-18%	22%
CC(=O)O[C@@H]1C(CO[Si](C)(C)C(C)(C)C)=C(Br)C(=O)[C@@H]2O[C@]12C	/	/	/	50µM*	/	/
COc1ccc(/C=C2/SC(=S)N(CCCC(=O)Nc3ccccc3C(=O)O)C2=O)cc1	/	79µM*	?	27%	?	-32%
Cc1ccc(S(=O)(=O)NCC(=O)N/N=C/c2ccc(Cl)cc2)cc1	25%	54%[59 µM]	-15%	-2%	32%	19%
O=C(NCCn1cc(SCc2ccccc2F)c2ccccc21)c1cccs1	/	-15%[59 µM]	-16%	/	-16%	46%
O=C(N=Nc1c(O)[nH]c2ccccc12)c1cc(NS(=O)(=O)c2cccs2)cc(NS(=O)(=O)c2cccs2)c1	-27%	-2%	-21%	-5%	-18%	0%
Cc1ccccc1NC(=O)NCCc1nc2ccccc2[nH]1	4%	-1%[12.7 µM]	-1%	31%	7%	24%
Cc1ccc(-n2nc3cc(C)c(N)cc3n2)cc1	/	1.6µM*	-20%	-18%	?	3%
O=C1COc2ccc(C(=O)COC(=O)/C=C/c3ccc(Br)o3)cc2N1	3.5µM*	28µM*	?	/	45µM*	-53%
Cc1ccc(N2CC(C(=O)Nc3ccccc3C(=O)NC3CCCCC3)CC2=O)cc1C (stereo not drawn)	/	/	20µM*	/	/	-11%
O=C(COC(=O)c1ccccc1NC(=O)c1ccco1)Nc1ncc(Cl)cc1Cl	/	?	-15%	?	-2%	25%
COc1ccc(N(Cc2cccs2)C(=O)COc2ccc([N+](=O)[O-])cc2)cc1	/	-19%[59 µM]	-16%	/	-31%	32%
Cc1noc(-c2ccc(-c3noc(-c4cccc(Cl)c4)n3)cc2)n1	/	2%[59 µM]	-9%	/	3%	22%[57 µM]
O=C(c1cc2cc([N+](=O)[O-])ccc2oc1=O)n1cccn1	40µM*	45µM*	-21%	20%	-14%	18%
